Screens as filed in PubChem BioAssay.
Shown are actives, neighbours in structure and some others; about 2% of the full set was active somewhere.
NadD inh: inhibitors of Staphylococcus aureus NadD | purified NadD enzyme, colorimetric absorbance read-out | AID 602399 | inhibition, % at 20 µM | hit rate 0.78% among 360,000; in the data active = inhibition above about 26%
DAGLB inhibitor: diacylglycerol lipase beta (human) inhibition | HEK293T DAGLB membrane lysate, EnzChek fluorogenic substrate | Q8NCG7 | AID 504411 | hit rate 0.059% among 340,000 | inhibition, % at 5.17 µM; in the data active = inhibition above about 34%;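 also: 0% = enzyme with vehicle and 100% = wells lacking enzyme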
Neddyl block: inhibitors of human cullin neddylation; P61081+Q13564; TR-FRET cullin neddylation, biochemical; inhibition, % at 25 µM; hit rate 0.58% among 360,000; in the data active = inhibition above about 36%
Target sequence (P61081 whole entry, looked up): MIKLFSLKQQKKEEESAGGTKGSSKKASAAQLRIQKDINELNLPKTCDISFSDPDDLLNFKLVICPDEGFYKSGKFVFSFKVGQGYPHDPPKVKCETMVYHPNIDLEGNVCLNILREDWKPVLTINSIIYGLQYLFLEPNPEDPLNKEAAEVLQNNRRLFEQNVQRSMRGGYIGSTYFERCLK
Target sequence (Q13564 whole entry, looked up): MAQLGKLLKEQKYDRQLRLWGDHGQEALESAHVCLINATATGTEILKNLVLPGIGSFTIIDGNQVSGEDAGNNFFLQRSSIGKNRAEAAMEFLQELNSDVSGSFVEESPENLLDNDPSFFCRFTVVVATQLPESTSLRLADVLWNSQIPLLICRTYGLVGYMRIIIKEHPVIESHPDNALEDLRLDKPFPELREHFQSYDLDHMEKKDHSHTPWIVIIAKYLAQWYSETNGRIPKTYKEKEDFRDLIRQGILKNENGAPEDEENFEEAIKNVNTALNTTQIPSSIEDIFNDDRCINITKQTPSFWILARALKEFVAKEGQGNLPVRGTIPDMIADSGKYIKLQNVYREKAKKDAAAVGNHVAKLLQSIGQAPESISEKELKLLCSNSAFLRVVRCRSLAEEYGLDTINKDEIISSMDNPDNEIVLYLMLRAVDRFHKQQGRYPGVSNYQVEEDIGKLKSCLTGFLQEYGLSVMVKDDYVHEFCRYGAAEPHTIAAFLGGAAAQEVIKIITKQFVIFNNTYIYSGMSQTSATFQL
HGIII-sPLA2 inh: Blocks human group III sPLA2 activity; Q9NZ20; hit rate 0.56% among 370,000; QFRET BODIPY PC-A2 liposome hydrolysis, fluorescence; AID 743126; inhibition, % at 12.2 µM;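 active = inhibition above mean plus 3 SD of compounds lying within the high and low control bounds, cut at about 19% in these data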;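 also: 0% = median of test compound wells and 100% = no enzyme DMSO wells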
ARNT-TACC3 inh: disrupts binding between human ARNT and TACC3. Q9Y6A5. AlphaScreen His-ARNT PAS-B/GST-TACC3 binding, luminescence; TACC3 fragment carries E629A point mutation. inhibition, % at 9.99 µM. hit rate 0.66% among 390,000. AID 623870;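 active = mean inhibition of replicates at least 50% and at least half of replicates each reaching 50%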;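 also: 0% = complete ARNT plus TACC3 wells and 100% = ARNT alone without TACC3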
hGIII sPLA2 conf: human GIII-sPLA2 inhibition, confirmation. shares compounds with HGIII-sPLA2 inh. recombinant hGIII-sPLA2, BODIPY PC-A2 QFRET fluorescence. inhibition, % at 12.2 µM. hit rate 34% among 2,000. AID 743280;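 active = mean inhibition across triplicates above the hit cutoff set in the earlier primary screen, cut at about 19% in these data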;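 also: 0% = enzyme with DMSO and 100% = DMSO wells lacking enzyme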
BODIPY interf: 535nm fluorescence interference, HGIII-sPLA2 counter-screen; shares compounds with HGIII-sPLA2 inh; BODIPY FL product fluorescence interference, QFRET; inhibition, % at 12.2 µM; hit rate 8.5% among 2,000; AID 743282;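 active = average inhibition above the solvent-only control mean plus 3 SD, cut at about 6% in these data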;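 also: 0% = DMSO with substrate plus product and 100% = DMSO with substrate alone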
BODIPY interf DR: counter-screen for HGIII-sPLA2 inhibitors: 535nm fluorescence interference, dose response. shares compounds with HGIII-sPLA2 inh. BODIPY FL product fluorescence interference, cell-free. IC50, µM. 240 tested, under 10 active;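 active = IC50 at or below 10 µM; inactive = IC50 above 10 µM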
* hit, by the source's call; / = no result given.

SMILES	NadD inh	DAGLB inhibitor	Neddyl block	HGIII-sPLA2 inh	ARNT-TACC3 inh	hGIII sPLA2 conf	BODIPY interf	others
O=C(NCC[C@@H]1CC[C@H](NC(=O)c2ccc3c(c2)OCO3)[C@H](CO)O1)Nc1ccc(Cl)cc1	/	/	/	/	4	/	/
CN(C)CCNC(=O)c1cccc2nc3cccc(F)c3nc12	0	-1	-32	13	7	/	/
COc1cccc(-c2csc(N3CCN(C(=S)Nc4ccccc4)CC3)n2)c1	8	-1	-5	19*	-2	11	-4
NC(=O)C1CCN(c2nc3ccccc3nc2NS(=O)(=O)c2ccc(Br)cc2)CC1	6	4	16	-21	11	/	/
Cc1ccccc1/C=N/NC(=O)Cn1cnc([N+](=O)[O-])n1	3	3	-28	8	4	/	/
NC(=O)C1CCN(c2nc(-c3ccc(Br)cc3)cs2)CC1	0	4	2	23*	/	14	0
O=C(N/C(=C\c1ccccc1)C(=O)N1CCN(CCO)CC1)c1ccccc1	-7	0	8	21*	-1	5	-3
CCOC(=O)N1CCC(c2cc(=O)n3[nH]cc(C(=O)OC)c3n2)CC1	4	-1	8	-5	-1	/	/
CCCCOc1cc(NCc2ccccc2)c2ncn(C(C)C)c2c1	-1	2	4	21*	-1	14	-11
C[C@H](CO)N1C[C@H](C)[C@H](CN(C)Cc2cccc(C(F)(F)F)c2)Oc2ncc(/C=C/c3ccccc3)cc2C1=O	/	/	/	/	19	/	/
CCN1CCN(/C=N/c2nc(C)cs2)CC1	6	-1	1	94*	-3	6	-3
COc1cccc2sc(NNC(=O)COc3ccccc3)nc12	15	-1	4	23*	-3	16	-3
CCSc1ncc(Cl)c(C(=O)Nc2ccccc2OC)n1	-4	-4	15	21*	-10	-1	-5
O=[N+]([O-])c1ccc(O)c(P(=O)(c2ccccc2)c2ccccc2)c1	-4	0	-25	0	-21	/	/
C=CCNC(=S)NNc1nc2c(c(=O)[nH]1)C1(CCCC1)Cc1ccccc1-2	10	1	17	19	/	/	/
CCCOc1ccc(CSC(=N)N)cc1C(=O)OC	-5	-4	8	3	-6	/	/
COC(=O)Nc1nnc(/C=C/c2ccc(OC)cc2)s1	-3	0	29	-5	-2	/	/
CCOC(=O)CCNC(=O)N1CCCC(CCC(=O)N(C)CCc2ccccn2)C1 (configuration not stated)	0	-1	2	24*	/	0	-10
CCOC(=O)c1c(CSC(=N)N)n(-c2ccccc2)c2cc(Br)c(OC(C)=O)cc12	-7	-13	7	44*	28	35*	-19	BODIPY interf DR=>122
CSC1=N/C(=C/c2cccnc2)C(=O)N1Cc1ccccc1	5	0	28	0	-6	/	/
C=CCS/C(N)=N\N=C\c1cc(Br)cc([N+](=O)[O-])c1O	6	6	-25	38*	1	30*	-2	BODIPY interf DR=>122
CC1=CC(C)(C)NC(=S)N1c1ccc(Cl)cc1	-3	1	-5	20*	-14	21*	-4
O=C1CC(=C(c2ccccc2)c2ccccc2)C(=O)N1CCCN1CCN(c2cccc(Cl)c2)CC1	2	-12	0	-21	4	/	/
c1ccc(-c2csc(-c3ccc(-c4csnn4)cc3)n2)cc1	1	-6	-11	21*	-5	-1	-1
CC(C)NC(=O)NCC[C@@H]1CC[C@@H](NC(=O)CN(C)C)[C@@H](CO)O1	/	/	/	/	14	/	/
SMILES	NadD inh	DAGLB inhibitor	Neddyl block	HGIII-sPLA2 inh	ARNT-TACC3 inh	hGIII sPLA2 conf	BODIPY interf	others
O=C(O)c1cc(O)c2c(c1)[C@H]([C@H]1c3cc(C(=O)O)cc(O)c3C(=O)c3c(O[C@@H]4O[C@H](CO)[C@@H](O)[C@H](O)[C@H]4O)cccc31)c1cccc(OC3O[C@H](CO)[C@@H](O)[C@H](O)[C@H]3O)c1C2=O (some centres not stated)	68*	5	4	27*	8	3	1
Oc1ccc(Oc2ccccc2F)c2cccnc12	/	/	/	25*	/	26*	-2
CN(C)S(=O)(=O)c1cccc(C(=O)Nc2ccc(N3CCOCC3)cc2)c1	5	5	-7	25*	-8	4	-2
NC(=Nc1nc(-c2ccccn2)cc2ccccc12)c1ccccn1	-4	-1	1	21*	25	-3	-12
CN(C)c1ccc2c(c1)[C@H]1C[C@H](CC(=O)NCc3cccc(F)c3)O[C@@H](CO)[C@H]1O2	/	/	/	/	23	/	/
CCCCC(=O)NC(c1ccc(C(C)C)cc1)c1ccc2cccnc2c1O (configuration not stated)	4	4	8	13	-13	/	/
Cc1cc(Br)cc(C)c1NC(=O)c1ccccc1[N+](=O)[O-]	-1	-3	-14	21*	-15	4	-7
O=C1CN(C(=O)c2ccccc2Cl)c2ccccc2N1	1	-2	-1	21*	-1	-3	-2
COC1=C(OC)C(=O)C(CCCCCCCCCCO)=C(C)C1=O	-1	/	-2	0	/	/	/
N#CCn1c(Cc2ccccc2)nc2ccccc2c1=O	-2	-2	7	5	-2	/	/
Cn1cnc(S(=O)(=O)N[C@@H]2C=C[C@H](CC(=O)NCC3CCCCC3)O[C@@H]2CO)c1	/	/	/	/	-2	/	/
C[C@@H](NC(=O)C[C@@H]1C=C[C@@H](NC(=O)C2CCC2)[C@@H](CO)O1)c1ccccc1	/	/	/	/	8	/	/
Cc1onc(-c2ccccc2)c1C(=O)NC(=S)NNC(=O)c1ccccc1O	-2	12	-2	42*	58*	34*	1	BODIPY interf DR=>122
CCOCCCn1c(SC(C(=O)Nc2cc(C)ccc2C)c2ccccc2)nnc1-c1ccc(Cl)cc1 (configuration not stated)	-3	0	-7	20*	-6	-8	-5
O=C(Nc1ccc(-c2noc(-c3ccccc3F)n2)cc1)c1cccs1	-14	-2	26	21*	-4	-6	-3
Cc1cnn(-c2cc(N/N=C/c3ccccc3F)ncn2)c1	11	-1	0	4	8	/	/
CC(C)C[C@H](NC(=O)c1[nH]cnc1C(=O)N[C@@H](C)C(=O)OC(C)(C)C)C(=O)OC(C)(C)C	1	-7	-27	23*	23	-10	-30
O=C(/C=C/c1cccs1)c1ccc([N+](=O)[O-])cc1	-5	0	-32	21*	-3	4	-2
